# Reference: PubChem BioAssay (NCATS)
# Values joined by “and” are separate entries in the source; they are usually repeats but may differ in a detail not shown here. Equal entries are not always repeated. A number with no mark means an inactive call. Records with an inconclusive call do not appear. Where a call stands in place of a potency, no number is given. Active and inactive are the calls of the source. Unless noted, the call rests on the fitted dose curve; in most records, active means well fitted curve in the direction sought with a large enough effect; inconclusive means small, poorly fitted or top-dose-only effect, or another doubt; inactive means no such curve, though single readings can be large; an effect the other way counts as inactive or inconclusive.
# Assays:
# PA-1 = assay: Primary qHTS to identify gynecologic anti-cancer compounds using libraries of approved drugs and bioactive compounds (AID 1345084); conditions: Gynecologic cancer cell panel viability, ATPlite luminescence, 48 h; series mostly up to 57.5 µM; further: nearly all actives have a fitted effect of over 55% in size
# Procedure, shortened: (§1)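 ATP-based viability (ATPlite), 1,000 cells/well, 16 h pre-incubation, 48 h compound at 37 C, 5% CO2, 15 min RT before read.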
# SKOV3 = assay: as above; conditions: Gynecologic cancer cell panel viability, ATPlite luminescence, 48 h; series mostly up to 57.5 µM
# Procedure, shortened: as §1
# Tov-21-G = assay: as above; conditions: Gynecologic cancer cell panel viability, ATPlite luminescence, 48 h; series mostly up to 57.5 µM
# Procedure, shortened: as §1
# Tov112D = assay: as above; conditions: Gynecologic cancer cell panel viability, ATPlite luminescence, 48 h; series mostly up to 57.5 µM
# Procedure, shortened: as §1
# [1] = Drug repurposing screens with cells derived from glioblastoma tumor samples (AID 1345199); conditions: GBM patient neurospheres viability, ATP luminescence, 48 h; further: nearly all actives have a fitted effect of over 40% in size; further: potency means the concentration at half of the fitted maximal effect
# Procedure, shortened: (§2)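 Four patient lines of CD133+ GBM neurospheres were screened at several concentrations; hits were retested in those lines plus three slower-growing GBM lines, using 48-hour treatment and ATP-based viability.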
# astro = assay: as above; conditions: viability, ATP luminescence, 48 h; series mostly up to 45.9 µM
# Procedure, shortened: as §2
# [2] = target: Nuclear receptor subfamily 1 group I member 2 (Rattus norvegicus) (UniProt Q9R1A7); assay: qHTS assay for small molecule activators of the rat pregnane X receptor (rPXR) signaling pathway (AID 651751; call rule not given here); conditions: rPXR reporter cells, luciferase (One-Glo), 24 h
# [3] = qHTS assay for small molecule activators of the human pregnane X receptor (PXR) signaling pathway (AID 720659; call rule not given here)
# [4] = at 45.9 µM (top of the series), tumour line B
# [5] = at 45.9 µM (top of the series), tumour line D
# [6] = at 91.6 µM (top of the series), tumour line B
# [7] = at 46 µM (top of the series), tumour line A
# Sequence of Nuclear receptor subfamily 1 group I member 2 (Rattus norvegicus) (Q9R1A7 whole entry, looked up): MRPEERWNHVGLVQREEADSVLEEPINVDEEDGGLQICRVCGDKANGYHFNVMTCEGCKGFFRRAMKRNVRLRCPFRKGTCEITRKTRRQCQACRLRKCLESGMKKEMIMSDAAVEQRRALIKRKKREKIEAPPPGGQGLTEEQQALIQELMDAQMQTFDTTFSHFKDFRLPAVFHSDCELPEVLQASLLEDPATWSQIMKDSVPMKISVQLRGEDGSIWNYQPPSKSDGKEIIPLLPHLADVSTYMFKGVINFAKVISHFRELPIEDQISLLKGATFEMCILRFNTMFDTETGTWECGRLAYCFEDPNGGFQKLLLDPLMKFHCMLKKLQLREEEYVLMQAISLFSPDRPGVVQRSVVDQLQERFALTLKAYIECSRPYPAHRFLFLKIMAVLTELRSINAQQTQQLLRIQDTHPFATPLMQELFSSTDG
smiles,measurement,setting,value
O=C(O)CCCc1ccc(N(CCCl)CCCl)cc1,Potency,PA-1,inactive
same,outcome,SKOV3,inactive
same,Potency,Tov-21-G,inactive
same,Potency,Tov112D,inactive
same,"activity, negative = cell killing",[1]; [4],-11.3%
same,"activity, negative = cell killing",[1]; [5],-13.2%
same,Potency,astro,inactive
same,max response,[2],4.32% and -0.624%
same,outcome,[3],inactive
CCCCC/C=C\C/C=C\C/C=C\C/C=C\CCCC(=O)NCC(=O)O,Potency,PA-1,inactive
same,Potency,Tov-21-G,inactive
same,Potency,Tov112D,inactive
same,"activity, negative = cell killing","[1]; at 4.17 µM (top of the series), tumour line A",-24.5%
same,"activity, negative = cell killing","[1]; at 4.17 µM (top of the series), tumour line B",-4.38%
same,"activity, negative = cell killing","[1]; at 4.17 µM (top of the series), tumour line D",-5.18%
CCC1(c2ccc(N)cc2)CCC(=O)NC1=O (stereo not given),Potency,PA-1,inactive
same,outcome,SKOV3,inactive
same,Potency,Tov-21-G,inactive
same,Potency,Tov112D,inactive
same,"activity, negative = cell killing",[1]; [4],-18.5%
same,"activity, negative = cell killing",[1]; [5],-18.3%
same,Potency,astro,inactive
CCN[C@H](C)Cc1cccc(C(F)(F)F)c1,Potency,PA-1,inactive
same,outcome,SKOV3,inactive
same,Potency,Tov-21-G,inactive
same,Potency,Tov112D,inactive
same,"activity, negative = cell killing",[1]; [6],-5.97%
same,"activity, negative = cell killing","[1]; at 91.6 µM (top of the series), tumour line D",-5.78%
same,Potency,astro,inactive
CN1CCC(O)(c2ccc(F)cc2)C(C(=O)c2ccc(F)cc2)C1 (stereo not given),Potency,PA-1,inactive
same,outcome,SKOV3,inactive
same,Potency,Tov-21-G,inactive
same,Potency,Tov112D,inactive
same,Potency,[1]; tumour line A,12.6 µM (active)
same,Potency,[1]; tumour line B,28.2 µM (active)
same,Potency,astro,inactive
O=c1c(C2CC(c3ccc(-c4ccc(Br)cc4)cc3)Cc3ccccc32)c(O)sc2ccccc12 (stereo not given),Potency,PA-1,inactive
same,outcome,SKOV3,inactive
same,Potency,Tov112D,inactive
CC(Cc1ccccc1)NCCn1cnc2c1c(=O)n(C)c(=O)n2C (stereo not given),Potency,PA-1,inactive
same,outcome,SKOV3,inactive
same,Potency,Tov-21-G,inactive
same,Potency,Tov112D,inactive
same,"activity, negative = cell killing",[1]; [6],-19.2%
same,Potency,[1]; tumour line A,31.6 µM (active)
same,Potency,astro,inactive
CC(C)(C)NCC(O)c1ccccc1Cl (stereo not given),Potency,PA-1,inactive
same,outcome,SKOV3,inactive
same,Potency,Tov-21-G,inactive
same,Potency,Tov112D,inactive
same,"activity, negative = cell killing",[1]; [4],-9.73%
same,"activity, negative = cell killing",[1]; [5],-4.92%
same,Potency,astro,inactive
NCCc1ccc(O)cc1,Potency,PA-1,inactive
same,outcome,SKOV3,inactive
same,Potency,Tov-21-G,inactive
same,Potency,Tov112D,inactive
same,"activity, negative = cell killing",[1]; [4],-7.62%
same,"activity, negative = cell killing",[1]; [5],3.08%
same,"activity, negative = cell killing",[1]; [7],-19.3%
same,Potency,astro,inactive
same,max response,[2],0.0715%
same,outcome,[3],inactive
C=CCN1C[C@H](C)N([C@H](c2ccc(C(=O)N(CC)CC)cc2)c2cccc(OC)c2)C[C@H]1C,Potency,PA-1,inactive
same,outcome,SKOV3,inactive
same,Potency,Tov-21-G,inactive
same,Potency,Tov112D,inactive
same,"activity, negative = cell killing",[1]; [4],-27.6%
same,Potency,[1]; tumour line A,7.08 µM (active)
same,Potency,astro,inactive
COP(=S)(OC)SCN1C(=O)c2ccccc2C1=O,Potency,PA-1,inactive
same,outcome,SKOV3,inactive
same,Potency,Tov-21-G,inactive
same,Potency,Tov112D,inactive
same,"activity, negative = cell killing",[1]; [4],-19.8%
same,"activity, negative = cell killing",[1]; [5],-8.89%
same,Potency,astro,inactive
same,max response,[2],-5.41%
same,outcome,[3],inactive
COP(=S)(OC)Oc1cc(Cl)c(Cl)cc1Cl,Potency,PA-1,inactive
same,outcome,SKOV3,inactive
same,Potency,Tov-21-G,inactive
same,Potency,Tov112D,inactive
same,"activity, negative = cell killing",[1]; [4],10.9% and 7.75%
same,"activity, negative = cell killing",[1]; [5],-10.8% and 1.81%
same,"activity, negative = cell killing",[1]; [7],-24.7% and -15.3%
same,Potency,astro,inactive
same,max response,[2],1.25%
same,outcome,[3],inactive
CCCCCCCCCC(=O)O[C@H]1CC[C@H]2[C@@H]3CCC4=CC(=O)CC[C@@H]4[C@H]3CC[C@]12C,Potency,PA-1,inactive
same,outcome,SKOV3,inactive
same,Potency,Tov-21-G,inactive
same,Potency,Tov112D,inactive
same,"activity, negative = cell killing",[1]; [4],-3.32%
same,"activity, negative = cell killing",[1]; [5],-5.94%
same,Potency,astro,inactive
Clc1ccc(C(c2ccc(Cl)cc2)C(Cl)(Cl)Cl)cc1,Potency,PA-1,inactive
same,outcome,SKOV3,inactive
same,Potency,Tov-21-G,inactive
same,Potency,Tov112D,inactive
same,Potency,[1]; tumour line A,11.2 µM (active)
same,Potency,astro,inactive
[N-]=[N+]=CC(=O)OC[C@H](N)C(=O)O,Potency,PA-1,inactive
same,outcome,SKOV3,inactive
same,Potency,Tov-21-G,inactive
same,Potency,Tov112D,inactive
same,"activity, negative = cell killing",[1]; [4],-23.8%
same,"activity, negative = cell killing",[1]; [5],-9.43%
same,"activity, negative = cell killing",[1]; [7],-24.5%
same,max response,[2],-5.51%
same,outcome,[3],inactive
CNCC(=O)c1ccc(O)c(O)c1,Potency,PA-1,inactive
same,outcome,SKOV3,inactive
same,Potency,Tov-21-G,inactive
same,Potency,Tov112D,inactive
same,"activity, negative = cell killing",[1]; [4],-11.2%
same,"activity, negative = cell killing",[1]; [5],-3.6%
same,Potency,astro,inactive
CN1CC[C@]23c4c5ccc(O)c4O[C@H]2[C@@H](O)C=C[C@H]3[C@H]1C5,Potency,PA-1,inactive
same,outcome,SKOV3,inactive
same,Potency,Tov-21-G,inactive
same,Potency,Tov112D,inactive
same,Potency,[1]; tumour line A,20 µM (active)
same,Potency,astro,inactive
Nc1nc(N)nc(NC2CC2)n1,Potency,PA-1,inactive
same,outcome,SKOV3,inactive
same,Potency,Tov-21-G,inactive
same,Potency,Tov112D,inactive
same,"activity, negative = cell killing",[1]; [4],-5.44%
same,"activity, negative = cell killing",[1]; [5],-12.5%
same,max response,[2],2.97%
same,outcome,[3],inactive
CN1C(=O)COc2c(C(=O)NC3CN4CCC3CC4)cc(Cl)cc21 (stereo not given),Potency,PA-1,inactive
same,outcome,SKOV3,inactive
same,Potency,Tov-21-G,inactive
same,Potency,Tov112D,inactive
same,Potency,[1]; tumour line A,22.4 µM (active)
same,Potency,astro,inactive
CC(C)c1cccc(C(C)C)c1O,Potency,PA-1,inactive
same,outcome,SKOV3,inactive
same,Potency,Tov-21-G,inactive
same,Potency,Tov112D,inactive
same,"activity, negative = cell killing",[1]; [4],6.49%
same,"activity, negative = cell killing",[1]; [5],2.93%
same,"activity, negative = cell killing",[1]; [7],-26.1%
same,max response,[2],-2.57%
COc1ccc2c(c1OC)C(=O)O[C@H]2[C@@H]1c2cc3c(cc2CCN1C)OCO3,Potency,PA-1,inactive
same,Potency,Tov-21-G,inactive
same,Potency,Tov112D,inactive
same,"activity, negative = cell killing",[1]; [4],0.565%
same,"activity, negative = cell killing",[1]; [5],-4.13%
C[C@]12CC[C@@H]3c4ccc(OC(=O)N(CCCl)CCCl)cc4CC[C@H]3[C@@H]1CC[C@@H]2OP(=O)(O)O,Potency,PA-1,inactive
same,outcome,SKOV3,inactive
same,Potency,Tov-21-G,inactive
same,Potency,Tov112D,inactive
same,"activity, negative = cell killing",[1]; [4],-5.05%
same,"activity, negative = cell killing",[1]; [5],-6.53%
same,Potency,astro,10 µM (active)
COc1cc(OC)c(OC)cc1C=O,Potency,PA-1,inactive
same,outcome,SKOV3,inactive
same,Potency,Tov-21-G,inactive
same,Potency,Tov112D,inactive
same,"activity, negative = cell killing",[1]; [6],-6.05%
same,max response,[2],5.78%
same,outcome,[3],inactive
